Test results published in PubChem BioAssay (Tox21).
Records with an inconclusive call do not appear. Activity calls are given as the source filed them. The call rests on the fitted dose curve; in most records, active means well fitted cell-killing curve with a large enough effect in the repeat runs; inconclusive means weak or mixed curves, or effect the other way; inactive means flat fitted curve, though single readings scatter.

test: Nuclear factor erythroid 2-related factor 2/antioxidant responsive element (Nrf2/ARE) small molecule agonists: qHTS cell viability counter screen in human keratinocytes (AID 1919968); conditions: KeratinoSens HaCaT ARE cells viability, CellTiter-Fluor, 24 h; series mostly up to 92.4 µM; activity change, negative = cytotoxicity: at the top concentration; further: nearly all actives have a fitted effect of over 55% in size
Description: U.S. Tox21 Program National Center for Advancing Translational Sciences [NCATS] Division of Preclinical Innovation [DPI] U.S. Environmental Protection Agency [EPA] National Institutes of Environmental Health Sciences [NIEHS] National Toxicology Program [NTP] U.S. Food and Drug Administration [FDA] Tox21 Assay Overview: Oxidative stress has been implicated in the pathogenesis of a variety of diseases ranging from cancer to neurodegeneration. The antioxidant response element (ARE) signaling pathway plays an important role in the amelioration of oxidative stress. The KeratinoSens (Givaudan, Switzerland) is an in vitro test method which quantifies luciferase induction as a measure of activation of Keap1-Nrf2-antioxidationt/electrophile response element (ARE) dependant pathway in HaCaT human keratinocytes stably transfected with a selectable plasmid. The KeratinoSens assay is a cell-based assay with a reporter cell line to detect potential skin sensitizers by their ability to induce the Nrf2/ARE-response. The activation of the report gene under culture conditions can be detected by ONE-Glo Luciferase Assay System (Promega, Madison, WI). This cell line has been used to screen the Tox21 10K compound library to identify agonists that induce oxidative stress. The cytotoxicity of the Tox21 compound library against the KS-ARE cell line was tested in parallel by measuring the cell viability using CellTiter- Fluor assay system (Promega, Madison, WI) in the same wells.
Tox21 Assay Protocol Summary: HaCaT derived cell line KeratinoSens were dispensed at 1,500 cells/5uL/well in 1536-well white wall/solid bottom plates using a Multidrop Combi (ThermoFisher Scientific, Waltham, MA) dispenser. After the assay plates were incubated at 37 C/5% CO2 for 5 h, 23 nL of compounds dissolved in DMSO, positive controls or DMSO only was transferred to the assay plate by a pintool workstation (Kalypsys, San Diego, CA). The plates were incubated at 37 C/5% CO2 for 23 h, followed by addition of 1uL/well of CellTiter-Fluor reagent into the assay plates using a Flying Reagent Dispenser (Aurora Discovery, San Diego, CA) for cell viability readout that measures cytotoxicity. After 1 h incubation at 37 C/5% CO2 the fluorescence intensity was measured using a ViewLux (PerkinElmer, Shelton, CT) plate reader.
On the % scale 0 is the no-effect control and ±100 the full control effect; potency means the concentration at half of the fitted maximal effect.

SMILES | activity change, negative = cytotoxicity | Potency
CC(C)(Cl)[N+](=O)[O-] | 4.38% (inactive) | –
[Cl-].[Cl-].[Sn+2] | -8.23% (inactive) | –
CC(C)=CCOc1c2occc2cc2ccc(=O)oc12 | 21.7% [at 42.5 µM] (inactive) | –
C=CCOC(=O)c1ccccc1N | -4.51% (inactive) | –
CC(Oc1ccc(Oc2ncc(C(F)(F)F)cc2Cl)cc1)C(=O)O (stereo not given) | -22.6% (inactive) | –
COc1cc(OC)nc(NC(=O)NS(=O)(=O)c2ncccc2OCC(F)(F)F)n1 | -1.89% (inactive) | –
C=CC[C@]1(O)CC[C@H]2[C@@H]3CCC4=CC(=O)CCC4=C3C=C[C@@]21C | -2.09% [at 42.5 µM] (inactive) | –
CC(Cl)CN(C)C (stereo not given) | 2.23% (inactive) | –
CCSC(=O)Cl | 4.15% (inactive) | –
CCN(CC)CCc1c[nH]c2ccccc12 | -8.02% (inactive) | –
CCc1ccc(C2CCNCC2)cc1 | 9.81% [at 42.5 µM] (inactive) | –
O=C1c2ccccc2C(=O)C1C(=O)C(c1ccccc1)c1ccccc1 | -12.6% [at 42.5 µM] (inactive) | –
Oc1c(Br)c(Br)c(Br)c(Br)c1Br | – | 30.8 µM (active)
Nc1c(Cl)c(F)nc(OCC(=O)O)c1Cl | 1.47% (inactive) | –
CCCCOP(=O)(O)OCCCC | 7.15% (inactive) | –
CN1CCC(O)(c2ccc(F)cc2)C(C(=O)c2ccc(F)cc2)C1 (stereo not given) | 3.13% [at 42.5 µM] (inactive) | –
CC(Oc1cc(Cl)c(Cl)cc1Cl)C(=O)O (stereo not given) | 8.64% (inactive) | –
C=C(Cl)Cl | -0.632% (inactive) | –
Oc1ccc(Cc2ccc(O)cc2)cc1 | -6.12% (inactive) | –
CC(Cl)(Cl)Cl | 1.23% (inactive) | –

SMILES | activity change, negative = cytotoxicity | Potency
C=CCc1ccc(OC(=O)Cc2ccccc2)c(OC)c1 | 3.4% (inactive) | –
CCN(CC)CCOC(=O)C(O)(c1ccccc1)c1ccccc1 | 1.42% [at 42.5 µM] (inactive) | –
Clc1ccc(CSC(Cn2ccnc2)c2ccc(Cl)cc2Cl)cc1 (stereo not given) | – | 29.8 µM (active)
CN(CCCC(O)c1cccnc1)N=O (stereo not given) | 0.214% (inactive) | –
COP(N)(=S)Oc1ccccc1C(=O)OC(C)C (stereo not given) | -4.75% (inactive) | –
CNC(=O)Oc1ccccc1C(C)C | -1.76% (inactive) | –
CC(C)[C@@H](Nc1ccc(C(F)(F)F)cc1Cl)C(=O)OC(C#N)c1cccc(Oc2ccccc2)c1 (stereo not given in full) | 21.8% (inactive) | –
COC(=O)C(c1ccccc1)C1CCCCN1 (stereo not given) | 0.874% (inactive) | –
CSC1=N[C@@](C)(c2ccccc2)C(=O)N1Nc1ccccc1 | -0.788% (inactive) | –
CN/C(=N\[N+](=O)[O-])NCc1cnc(Cl)s1 | -4.4% (inactive) | –
O=C(N[C@H]1CN2CCC1CC2)c1cc2ccoc2cn1 | 0.0044% (inactive) | –
O=[N+]([O-])c1cc(Cl)c(Cl)cc1Cl | -0.648% (inactive) | –
CCCCCC[N+](=O)[O-] | -1.66% (inactive) | –
C[C@]12CC[C@@H](O)C[C@@H]1CC[C@@H]1[C@@H]2CC[C@]2(C)C(=O)CC[C@@H]12 | 0.282% (inactive) | –
CC(=O)[O-].CC(=O)[O-].[Co+2] | 1.13% (inactive) | –
Clc1cc(C(Cl)(Cl)Cl)cnc1Cl | -1.57% (inactive) | –
Cc1ncc(C[n+]2csc(CCO)c2C)c(N)n1 | 8.74% (inactive) | –
CN(C1CCCCC1)C1CCCCC1 | 1.91% (inactive) | –
Clc1ccc(-c2ccc(Cl)c(Cl)c2Cl)c(Cl)c1Cl | – | 51.9 µM (active)
CCOC(=O)COc1ccc(Cl)cc1Cl | 7.45% (inactive) | –
